# Measured values: the supplement of paper PMC6555819
# System: LXRb homodimer (NR concentration 270 nM)
# Assay: PBM binding z-score (relative to random genomic background probes); higher = stronger binding; sequences stand for … in GC…GCGATTGACAGCGTAGAATGAAGG
# How it was run: (§1)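 Antibodies against each partner of ligand-free nuclear receptor dimers (one per run) detected binding on custom Agilent 4×180K protein-binding microarrays after 1 h incubation. The double-stranded probes had 34-nt variable regions carrying direct-repeat seeds, single-nucleotide variants, half-site ablations and random human genomic background sequences. Binding z-scores, from regression-normalized fluorescence, use the random background probes as reference.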
row,Sequence,PBM binding z-score
1,GCTTACGGGTCAAAGGTTATAGTATGAATAGAAT,0.6
2,CCTACAGGGCCAAAGGTCATTGATTCCAATGCTC,0.781
3,TAGCCTAGGTCATGGGCCAGTTTACCACGCGAAC,-0.093
4,CGTCCAAGGTAAGAGAGGTCAGTGAATGCCGAGT,-0.936
5,CCGACGGGGGCAGAAAGGTTACCATACCATCCGG,3.55
6,CCTACTGGGCCAAAGGTCAGTGATTCCAATGCTC,-0.252
7,AGTCAAAGTTCATCTTGGTAACGTAAGATATGCT,2.25
8,ATACCAAGGTTATCGTGAGGTCGTTGATACTAAC,0.533
9,TCTCGGAGGTCACGAAGGTCAGAGCTTTCCAGAG,0.683
10,CCTTGCGGGTCACTGACAGGTTATAGCATTTGGA,-0.459
11,CTCGAAAGGTCGTCCTCAGGTGAGTATACCAAAC,0.328
12,CAAACTAGGTCACCGGAAAGTCAAAGTCCGCATG,0.685
13,TAGCCTAGGTCATTCAGGGGCCAGAATAGAAAGC,1.34
14,CACACTAGGTCAAGAGGTCAAAGTCCGCTTCCCG,2.67
15,CTCGAAAGGTCGTGCTCAGGTGAGTATGCCAAAC,-0.0304
16,CAAACTAGGTCACAGAGGTCGAAGTCCGTGCGTA,0.575
17,CGTCCAAGGTCAGAGAGGTCATTGAATGCCGAGT,0.491

# System: PPARa:RXRa (NR concentration 270 nM, RXRa partner concentration 90 nM)
# Assay: as above
# How it was run: as §1
row,Sequence,PBM binding z-score
1,ATCGAAAGGTCGTGAGGTGTGTATACAGAAAGGC,4.94
2,GGAACGAGGGCAAAGGTGATAGCATCTGTCGACG,4.97
3,ATATGGAGGTTAAGGGTCATTCAGGTTGGTTCGC,6
4,ATCGAAAGGTCGTGAGGTGACTATACAGAAAGGC,5.49
5,CGTCAAAGTTCAACTAAGGTAACTTAAAGCACGC,5.47
6,CGGCCAAGGTCAAAGGTCAGTGAAGAGATGACGG,7.11
7,ATCTCTAGGTAAAGGTCAGTGAAAGATCGATAGA,4.32
8,CGTCCAAGGTCATAAGAGGTCAGTGAAGACAGAT,5.7
9,CCTAGTTGGCCAAGGTCACACACGCTATAGGTAC,3.8
10,CCTTACGGGTCACGGGGTTATAGCACGACGAGCG,6.37
11,TAGCCTAGGTCATTCAGGGGTCAGTATAGAAAGC,5.18
12,TCTAGTTGGTTACGGAGGTCACACACGACGGGTA,3.67
13,AATACAGGGTCGCTAGGCCAGAGTAGGTACGAAT,1.37
14,ATACCAAGGTGATCGTGAGTTCGTTGATACTAAC,0.602
15,CGTCCAAGGTCAATGCTAGGTCACTGAAAGCATT,5.16
16,TTACCAAGGTCAGCTGAGGTCGTTGATCCAACTC,4.83
17,ATCGAAAGGTCGACGAGTTGAGTATACACCGTTT,3.98
18,TTACAAAGGTGAGCTGAGGTCGTTGATCCAACTC,2.86
19,GGAACGAGGGCATTCGAGTTGATAGCATGGCGAT,1.38
20,CCGACTGGGGCAAAGGTTACCACACTCAGTACGA,5.83

row,Sequence,PBM binding z-score
1,CGTCAAAGTTCAACTAATGTAACGTAAAGCACGC,4.77
2,CCTTACGGGTCACTCTAGGTTATAGCATCGGAGT,4.68
3,GCTTACGGGTCAAAGGTTATAGTATGAATAGAAT,6.76
4,CCTACAGGGCCAAAGGTCATTGATTCCAATGCTC,5.51
5,TAGCCTAGGTCATGGGCCAGTTTACCACGCGAAC,4.37
6,CGTCCAAGGTAAGAGAGGTCAGTGAATGCCGAGT,2.53
7,CCGACGGGGGCAGAAAGGTTACCATACCATCCGG,3.93
8,CCTACTGGGCCAAAGGTCAGTGATTCCAATGCTC,6.01
9,AGTCAAAGTTCATCTTGGTAACGTAAGATATGCT,4.58
10,ATACCAAGGTTATCGTGAGGTCGTTGATACTAAC,2.77
11,TCTCGGAGGTCACGAAGGTCAGAGCTTTCCAGAG,6.27
12,CCTTGCGGGTCACTGACAGGTTATAGCATTTGGA,5.05
13,CTCGAAAGGTCGTCCTCAGGTGAGTATACCAAAC,4.54
14,CAAACTAGGTCACCGGAAAGTCAAAGTCCGCATG,5.64
15,TAGCCTAGGTCATTCAGGGGCCAGAATAGAAAGC,3.9
16,CACACTAGGTCAAGAGGTCAAAGTCCGCTTCCCG,6.33
17,CTCGAAAGGTCGTGCTCAGGTGAGTATGCCAAAC,4.79
18,CAAACTAGGTCACAGAGGTCGAAGTCCGTGCGTA,5.48
19,CGTCCAAGGTCAGAGAGGTCATTGAATGCCGAGT,6.01
